In PubChem BioAssay (NCI) one finds growth data, which are given here for 7 compounds.

Test systems include NCI-H23 lung; NCI-H226 lung; NCI-H322M lung; HOP-62 NSCLC; NCI-H460 lung; HOP-92 NSCLC; NCI-H522 lung; A549/ATCC NSCLC; 786-0 renal; COLO 205 colon; DU-145 prostate; K-562 leukemia; MALME-3M melanoma; MDA-MB-231 breast; RXF 393 renal; SF-268 CNS; SF-295 CNS; SF-539 CNS; UACC-257 melanoma; M14 melanoma.
What all share (experiment): NCI-60 one-dose screen, 48 h (100 = growth as untreated, 0 = no growth, -100 = all killed)
Common to all, as to conditions: 10 µM unless noted

Compounds without any hit were thinned out: in the full panel of roughly 83,000, 20% have a hit.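 Results are percent growth after 48 hours of single-concentration exposure. 100 means growth as in untreated cells, lower positive values show inhibition; negative values down to -100 show cell death.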 A number with no mark means an inactive call. Active and inactive are the calls of the source. The calls were made as follows: active = growth percent below 10; inactive = the rest.

In the case of `CC(C)Sc1nc(NCCc2c[nH]c3ccccc23)c(C#N)c(-c2ccc(F)cc2)n1`, the growth was 46.2% in the assay on NCI-H23 lung; 54.5% in the assay on NCI-H226 lung; 85.2% in the assay with NCI-H322M lung; 51.9% in the assay with HOP-62 NSCLC; 5.26% (active) in the assay on NCI-H460 lung; 20.1% in the assay on HOP-92 NSCLC. Further, the growth in the assay on NCI-H522 lung was 39.8%; in the assay on A549/ATCC NSCLC it was 51.4%; in the assay on 786-0 renal, 14.4%; in the assay with COLO 205 colon, 28.9%; in the assay with DU-145 prostate, 40.6%; in the assay on K-562 leukemia it was 9.31% (active). Further, the growth with MALME-3M melanoma is 80.6%; in the assay on MDA-MB-231 breast it was 11.2%; in the assay with RXF 393 renal, -3.65% (active); with SF-268 CNS, 45.1%; in the assay with SF-295 CNS it was 49.4%; with SF-539 CNS, 40.1%. The growth in the assay with UACC-257 melanoma is 90.2%; in the assay on M14 melanoma it was 46.8%.

For `CC(/C=C1\SC(=S)N(CCCC(=O)NC(CC(C)C)C(=O)O)C1=O)=C\c1ccccc1` (stereo not given), the growth was 96.5% with NCI-H23 lung; 91.1% in the assay on NCI-H226 lung; 92.8% in the assay with NCI-H322M lung; 110% with HOP-62 NSCLC; 99.8% in the assay with NCI-H460 lung; 7.81% (active) in the assay on HOP-92 NSCLC. The growth in the assay on NCI-H522 lung is 84.2%; in the assay with A549/ATCC NSCLC, 89.8%; with 786-0 renal it was 93.4%; with COLO 205 colon, 124%; in the assay on DU-145 prostate it was 98.7%; in the assay with K-562 leukemia, 82.8%. Besides, the growth with MALME-3M melanoma is 104%; in the assay on MDA-MB-231 breast it was 99.8%; in the assay with RXF 393 renal it was 96.2%; in the assay on SF-268 CNS, 100%; in the assay with SF-295 CNS it was 97.4%; in the assay with SF-539 CNS, 96%. Moreover, the growth in the assay on UACC-257 melanoma is 104%; in the assay on M14 melanoma, 78.6%.

`COc1cc2c(c(OC)c1OC)C(=O)CC(c1cccc(NC(=O)c3cc(NC(=O)[C@H](CO)NC(=O)OC(C)(C)C)ccc3Cl)c1)O2` (stereo not given in full): the growth with NCI-H23 lung is 37.3%; in the assay with NCI-H226 lung it was 33%; with NCI-H322M lung it was 42.5%; with HOP-62 NSCLC, 50.3%; in the assay on NCI-H460 lung it was 34.3%; in the assay on HOP-92 NSCLC it was 39.7%. For the same compound, the growth in the assay on NCI-H522 lung was 27.6%; in the assay on A549/ATCC NSCLC, 58.2%; in the assay on 786-0 renal, 42.8%; in the assay on COLO 205 colon, 43%; in the assay on DU-145 prostate, 27.5%; in the assay with K-562 leukemia, 12.7%. Also, the growth was 43.2% in the assay with MALME-3M melanoma; 6.43% (active) in the assay with MDA-MB-231 breast; 46.8% with RXF 393 renal; 45.4% in the assay with SF-268 CNS; 37% in the assay with SF-295 CNS; 37% in the assay on SF-539 CNS. Moreover, the growth in the assay on UACC-257 melanoma is 26.9%; in the assay with M14 melanoma it was 22.5%.

On to `CCCCCCCCc1ccc(C(=O)Nc2cccc(P(=O)(O)O)c2)cc1`, for which the growth with NCI-H23 lung is 96.7%; in the assay with NCI-H226 lung, 97.4%; in the assay with NCI-H322M lung it was 103%; in the assay with HOP-62 NSCLC, 111%; in the assay on NCI-H460 lung, 107%; with HOP-92 NSCLC it was 114%. In addition, the growth was 112% in the assay on NCI-H522 lung; 99.9% with A549/ATCC NSCLC; 104% in the assay on 786-0 renal; 113% with COLO 205 colon; 107% with DU-145 prostate; 97.6% in the assay with K-562 leukemia. For the same compound, the growth in the assay with MALME-3M melanoma is 106%; with MDA-MB-231 breast it was 116%; in the assay with RXF 393 renal, 129%; in the assay on SF-268 CNS, 107%; in the assay on SF-295 CNS it was 96.5%; in the assay on SF-539 CNS, 97.4%. Moreover, the growth was 97.1% in the assay on UACC-257 melanoma and 96.2% in the assay with M14 melanoma.

Consider `CC(=O)Nc1ccc(-n2cnc3ccc(-c4ccc(O)cc4)cc32)cc1`, for which the growth in the assay with NCI-H23 lung was 41.3%; with NCI-H226 lung it was 52.5%; with NCI-H322M lung, 44%; in the assay with HOP-62 NSCLC, 53%; in the assay with NCI-H460 lung it was 38.7%; in the assay on HOP-92 NSCLC, 66%. Further, the growth with NCI-H522 lung is 54%; in the assay with A549/ATCC NSCLC, 44%; with 786-0 renal, 48.5%; in the assay with COLO 205 colon, 123%; in the assay with DU-145 prostate, 44.7%; with K-562 leukemia, 56.6%. The growth in the assay on MALME-3M melanoma is 50.3%; in the assay on MDA-MB-231 breast, 70.4%; with RXF 393 renal it was 10.9%; with SF-268 CNS, 36.3%; in the assay on SF-295 CNS it was 56%; in the assay with SF-539 CNS, 34.2%. The growth in the assay on UACC-257 melanoma was 67.3%; in the assay with M14 melanoma it was 48.7%.

With `Cc1ccc([C@H]2C(C(=O)c3ccc(Cl)cc3)C3(N[C@@H]2c2ccccc2)C(=O)Nc2ccc(Br)cc23)cc1` (stereo not given in full), the growth is 61.4% in the assay on NCI-H23 lung; 66.7% in the assay on NCI-H226 lung; 69.1% in the assay with NCI-H322M lung; 69.9% with HOP-62 NSCLC; 55.6% in the assay on NCI-H460 lung; 21.9% in the assay with HOP-92 NSCLC. The growth in the assay with NCI-H522 lung is 46.5%; in the assay on A549/ATCC NSCLC it was 38.4%; in the assay with 786-0 renal, 45.8%; in the assay with COLO 205 colon, 49.3%; in the assay with DU-145 prostate, 82.5%; in the assay with K-562 leukemia, 26.6%. Moreover, the growth with MALME-3M melanoma is 92.2%; in the assay on MDA-MB-231 breast, 49.7%; with RXF 393 renal, 33.6%; in the assay on SF-268 CNS, 100%; in the assay with SF-295 CNS, 52.4%; in the assay on SF-539 CNS, 79.7%. Further, the growth with UACC-257 melanoma is 71.6%; with M14 melanoma, 44.3%.

As for `COc1cc2c(c(OC)c1OC)C(=O)CC(c1cccc(NC(=O)[C@@H](N)CC(C)C)c1)O2` (stereo not given in full), the growth was 102% in the assay with NCI-H23 lung; 94.3% in the assay on NCI-H226 lung; 111% in the assay on NCI-H322M lung; 99% with HOP-62 NSCLC; 106% in the assay on NCI-H460 lung; 80.2% with HOP-92 NSCLC. In addition, the growth in the assay on NCI-H522 lung was 90%; in the assay on A549/ATCC NSCLC, 93.1%; in the assay with 786-0 renal, 96.4%; in the assay with COLO 205 colon, 118%; in the assay on DU-145 prostate it was 100%; in the assay on K-562 leukemia, 80.6%. The growth with MALME-3M melanoma is 95.5%; with MDA-MB-231 breast, 99.9%; in the assay on RXF 393 renal, 101%; in the assay on SF-268 CNS, 95.1%; in the assay with SF-295 CNS, 101%; in the assay with SF-539 CNS, 97.3%. The growth in the assay with UACC-257 melanoma was 94.1%; with M14 melanoma, 116%.
